# Active and inactive are the calls of the source. How the source made its calls: active means hit-call score of the fitted dose curve at least 0.9, where 1 is the maximum; inactive means score below 0.9.
# Assays:
# Settings in all cases: mRNA level, 48 h; actives raise or lower the signal
# [1] = read-out: Cytochrome P450 (CYP1A1), CYP1A1 (gene 1543); test: LTEA_HepaRG_CYP1A1: Life Technologies and Expression Analysis (LTEA) Assay for Cytochrome P450 (CYP1A1) using HepaRG (AID 2283454)
# Summary of the method: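 HepaRG, 48 h post-plating switched to serum-free induction medium; 8-pt conc-response (top 100 uM, half-log, 0.5% DMSO), duplicates, 48 h. Lysis in RLT, TaqMan qRT-PCR for CYP1A1; gain or loss vs DMSO.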
# [2] = read-out: CFLAR gene, CFLAR (gene 8837); test: LTEA_HepaRG_CFLAR: Life Technologies and Expression Analysis (LTEA) Assay for CFLAR gene using HepaRG (AID 2283455)
# Summary of the method: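 HepaRG cells were plated for 48 h, switched to serum-free induction medium, then exposed in duplicate for 48 h to 8 concentrations (top 100 uM, half-log steps, 0.5% DMSO). CFLAR mRNA was measured by qRT-PCR, normalized to ACTB, GAPDH and POLR2A.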
# [3] = read-out: Forkhead box O1 (FOXO1), FOXO1 (gene 2308); test: LTEA_HepaRG_FOXO1: Life Technologies and Expression Analysis (LTEA) Assay for Forkhead box O1 (FOXO1) using HepaRG (AID 2283456)
# Summary of the method: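 Differentiated human HepaRG cells in serum-free induction medium were exposed in duplicate for 48 h to eight half-log concentrations (top 100 uM, 0.5% DMSO). FOXO1 mRNA was measured by TaqMan qRT-PCR, normalised to ACTB, GAPDH and POLR2A, and fitted bidirectionally against DMSO.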
# [4] = read-out: growth arrest and DNA damage 45 (GADD45A), GADD45A (gene 1647); test: LTEA_HepaRG_GADD45A: Life Technologies and Expression Analysis (LTEA) Assay for growth arrest and DNA damage 45 (GADD45A) using HepaRG (AID 2283458)
# Summary of the method: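 Differentiated HepaRG cells were exposed in duplicate for 48 h in serum-free induction medium to 8-point half-log concentrations up to 100 uM in 0.5% DMSO. GADD45A mRNA was measured by TaqMan qRT-PCR, normalized to ACTB, GAPDH and POLR2A, with bidirectional fitting versus DMSO.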
# [5] = read-out: Forkhead box O3 (FOXO3), FOXO3 (gene 2309); test: LTEA_HepaRG_FOXO3: Life Technologies and Expression Analysis (LTEA) Assay for Forkhead box O3 (FOXO3) using HepaRG (AID 2283459)
# Summary of the method: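 Differentiated human HepaRG cells in serum-free induction medium were exposed in duplicate for 48 h to eight half-log concentrations up to 100 uM in 0.5% DMSO. FOXO3 mRNA was quantified by qRT-PCR, normalized to ACTB, GAPDH and POLR2A, with bidirectional fitting versus DMSO.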
# [6] = read-out: ABC Transporter (ABCB1), ABCB1 (gene 5243); test: LTEA_HepaRG_ABCB1: Life Technologies and Expression Analysis (LTEA) Assay for ABC Transporter (ABCB1) using HepaRG (AID 2283460)
# Summary of the method: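 Differentiated human HepaRG cells, plated 48 h then switched to serum-free induction medium, were exposed in duplicate to eight half-log concentrations up to 100 uM in 0.5% DMSO for 48 h. ABCB1 mRNA was measured by TaqMan qRT-PCR, normalized to ACTB/GAPDH/POLR2A.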
# [7] = read-out: growth arrest and DNA damage 45 (GADD45B), GADD45B (gene 4616); test: LTEA_HepaRG_GADD45B: Life Technologies and Expression Analysis (LTEA) Assay for growth arrest and DNA damage 45 (GADD45B) using HepaRG (AID 2283461)
# Summary of the method: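 HepaRG, ~100,000 cells/well, 48 h plating; serum-free induction medium; cpd 100 uM top, half-log x8, 0.5% DMSO, duplicate, 48 h; lysis in RLT, RNA isolation, qRT-PCR; norm ACTB/GAPDH/POLR2A; bidirectional fit vs DMSO.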
# [8] = read-out: ABC Transporter (ABCC3), ABCC3 (gene 8714); test: LTEA_HepaRG_ABCC3: Life Technologies and Expression Analysis (LTEA) Assay for ABC Transporter (ABCC3) using HepaRG (AID 2283462)
# Summary of the method: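 Human HepaRG, 48 h dosing, 8-pt half-log series from 100 uM, 0.5% DMSO vehicle, duplicates. ABCC3 mRNA by TaqMan qRT-PCR, housekeeping-normalized; bidirectional curve fit vs DMSO.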
# [9] = read-out: ABC Transporter (ABCB11), ABCB11 (gene 8647); test: LTEA_HepaRG_ABCB11: Life Technologies and Expression Analysis (LTEA) Assay for ABC Transporter (ABCB11) using HepaRG (AID 2283463)
# Summary of the method: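 Differentiated human HepaRG cells were exposed for 48 h in serum-free induction medium to eight half-log concentrations up to 100 uM in 0.5% DMSO. ABCB11 mRNA was quantified by qRT-PCR, normalized to ACTB, GAPDH and POLR2A, and fitted bidirectionally versus DMSO.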
# [10] = read-out: ABC Transporter (ABCC2), ABCC2 (gene 1244); test: LTEA_HepaRG_ABCC2: Life Technologies and Expression Analysis (LTEA) Assay for ABC Transporter (ABCC2) using HepaRG (AID 2283464)
# Summary of the method: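 HepaRG, 48 h post-plating; serum-free induction medium; cpd 8-pt, 100 uM top, half-log, 0.5% DMSO, duplicate, 48 h. Readout: ABCC2 mRNA by qRT-PCR, norm. ACTB/GAPDH/POLR2A. Bidirectional fit vs DMSO baseline.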
# [11] = read-out: ATP-citrate lyase (ACLY), ACLY (gene 47); test: LTEA_HepaRG_ACLY: Life Technologies and Expression Analysis (LTEA) Assay for ATP-citrate lyase (ACLY) using HepaRG (AID 2283466)
# Summary of the method: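 Differentiated human HepaRG cells in serum-free induction medium exposed 48 h, in duplicate, to eight half-log concentrations from 100 uM top in 0.5% DMSO; ACLY mRNA measured by qRT-PCR, normalized to ACTB, GAPDH, POLR2A, fitted bidirectionally versus DMSO.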
# [12] = read-out: Peroxisomal acyl-coenzyme A oxidase 1 (ACOX1) gene, ACOX1 (gene 51); test: LTEA_HepaRG_ACOX1: Life Technologies and Expression Analysis (LTEA) Assay for Peroxisomal acyl-coenzyme A oxidase 1 (ACOX1) gene using HepaRG (AID 2283467)
# Summary of the method: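 Differentiated human HepaRG cells were exposed in duplicate for 48 h in serum-free induction medium to eight half-log concentrations up to 100 uM in 0.5% DMSO. ACOX1 mRNA was then quantified by TaqMan qRT-PCR, normalized to ACTB, GAPDH and POLR2A.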
# [13] = read-out: Alkaline Phosphatase, Placental (ALPP) gene, ALPP (gene 250); test: LTEA_HepaRG_ALPP: Life Technologies and Expression Analysis (LTEA) Assay for Alkaline Phosphatase, Placental (ALPP) gene using HepaRG (AID 2283468)
# Summary of the method: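 HepaRG, 48 h plating then 48 h dosing, serum-free induction medium, 0.5% DMSO. 8 conc, half-log, max 100 uM, duplicates. Endpoint: ALPP transcript by qRT-PCR, housekeeping-normalized; gain or loss fitted vs DMSO.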
# [14] = read-out: Bcl-2 (BAD) gene, BAD (gene 572); test: LTEA_HepaRG_BAD: Life Technologies and Expression Analysis (LTEA) Assay for Bcl-2 (BAD) gene using HepaRG (AID 2283469)
# Summary of the method: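 Differentiated human HepaRG cells in serum-free induction medium were exposed in duplicate for 48 h to eight concentrations (top 100 uM, half-log steps, 0.5% DMSO). BAD mRNA was quantified by qRT-PCR normalised to ACTB, GAPDH and POLR2A, with bidirectional fitting versus DMSO.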
# [15] = read-out: Bcl-2 (BAX) gene, BAX (gene 581); test: LTEA_HepaRG_BAX: Life Technologies and Expression Analysis (LTEA) Assay for Bcl-2 (BAX) gene using HepaRG (AID 2283470)
# Summary of the method: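 Differentiated human HepaRG cells, plated 48 h then switched to serum-free induction medium, were exposed 48 h to 8 half-log concentrations up to 100 uM in 0.5% DMSO; BAX mRNA measured by qRT-PCR, normalized to ACTB, GAPDH, POLR2A.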
# [16] = read-out: adenosine kinase (ADK) gene, ADK (gene 132); test: LTEA_HepaRG_ADK: Life Technologies and Expression Analysis (LTEA) Assay for adenosine kinase (ADK) gene using HepaRG (AID 2283471)
# Summary of the method: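 Differentiated HepaRG cells dosed 48 h in serum-free induction medium, 0.5% DMSO vehicle, eight half-log concentrations from 100 uM, in duplicate. ADK mRNA by TaqMan qRT-PCR normalised to ACTB, GAPDH, POLR2A; bidirectional fit versus DMSO.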
# [17] = read-out: Alpha-fetoprotein (AFP) gene, AFP (gene 174); test: LTEA_HepaRG_AFP: Life Technologies and Expression Analysis (LTEA) Assay for Alpha-fetoprotein (AFP) gene using HepaRG (AID 2283472)
# Summary of the method: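 Human HepaRG cells plated 48 h, then switched to serum-free induction medium and exposed in duplicate for 48 h to 8-point half-log series from 100 uM in 0.5% DMSO. AFP mRNA by qRT-PCR, normalized to ACTB, GAPDH, POLR2A; bidirectional fit versus DMSO.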
# BCL2L11 (gene 10018) = test: LTEA_HepaRG_BCL2L11: Life Technologies and Expression Analysis (LTEA) Assay for Bcl-2 (BCL2L11) gene using HepaRG (AID 2283473)
# Summary of the method: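 Read-out is BCL2L11 transcript level by qRT-PCR, normalized to three housekeeping genes and fitted bidirectionally against 0.5% DMSO vehicle. HepaRG cells received chemicals for 48 h in serum-free induction medium, 100 uM down in half-log dilutions.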
smiles,measurement,setting,value
CC(Oc1cccc(Cl)c1)C(=O)O (configuration not stated),outcome,[1],inactive
same,outcome,[2],inactive
same,outcome,[3],inactive
same,outcome,[4],inactive
same,outcome,[5],inactive
same,outcome,[6],inactive
same,outcome,[7],inactive
same,outcome,[8],inactive
same,outcome,[9],inactive
same,AC50,[10],20.2 µM (active)
same,outcome,[11],inactive
same,outcome,[12],inactive
same,outcome,[13],inactive
same,outcome,[14],inactive
same,outcome,[15],inactive
same,outcome,[16],inactive
same,outcome,[17],inactive
same,outcome,BCL2L11 (gene 10018),inactive
CON=C(C(=O)OC)c1ccccc1CON=C(C)c1cccc(C(F)(F)F)c1,AC50,[1],50 µM (active)
same,outcome,[2],inactive
same,outcome,[3],inactive
same,outcome,[4],inactive
same,outcome,[5],inactive
same,outcome,[6],inactive
same,outcome,[7],inactive
same,outcome,[8],inactive
same,AC50,[9],85.5 µM (active)
same,outcome,[10],inactive
same,outcome,[11],inactive
same,outcome,[12],inactive
same,outcome,[13],inactive
same,outcome,[14],inactive
same,outcome,[15],inactive
same,outcome,[16],inactive
same,outcome,[17],inactive
same,outcome,BCL2L11 (gene 10018),inactive
CC(=NC#N)N(C)Cc1ccc(Cl)nc1,AC50,[1],50 µM (active)
same,outcome,[2],inactive
same,outcome,[3],inactive
same,outcome,[4],inactive
same,outcome,[5],inactive
same,outcome,[6],inactive
same,outcome,[7],inactive
same,outcome,[8],inactive
same,outcome,[9],inactive
same,outcome,[10],inactive
same,outcome,[11],inactive
same,outcome,[12],inactive
same,outcome,[13],inactive
same,outcome,[14],inactive
same,outcome,[15],inactive
same,outcome,[16],inactive
same,outcome,[17],inactive
same,outcome,BCL2L11 (gene 10018),inactive
C=C(C)[C@H]1Cc2c(ccc3c2O[C@@H]2COc4cc(OC)c(OC)cc4[C@@H]2C3=O)O1,AC50,[1],2.44 µM (active)
same,outcome,[2],inactive
same,AC50,[3],11.7 µM (active)
same,AC50,[4],6.57 µM (active)
same,outcome,[5],inactive
same,AC50,[6],18.6 µM (active)
same,AC50,[7],16.5 µM (active)
same,outcome,[8],inactive
same,AC50,[9],7.9 µM (active)
same,AC50,[10],15.2 µM (active)
same,outcome,[11],inactive
same,AC50,[12],11.7 µM (active)
same,AC50,[13],0.384 µM (active)
same,outcome,[14],inactive
same,AC50,[15],6.55 µM (active)
same,outcome,[16],inactive
same,AC50,[17],0.985 µM (active)
same,AC50,BCL2L11 (gene 10018),1.07 µM (active)

# Source: PubChem BioAssay (EPA / NIEHS)
